Laboratory results from PubChem BioAssay AID1159580 (chemical genetic matrix, 2015).
Where “and” joins values, the source holds several entries; their conditions need not be identical. Equal entries are not always repeated. The campaign covered roughly 5,500 compounds. About 2,000 (36%) were called active. About 18% were inconclusive and are not listed. The list shows a part of the results. A number with no mark means an inactive call. Cut-off read from the data, not from the text of the source: active = normalized growth mostly below about 0.91 (no sharp cut-off); inconclusive = no clear call, values can overlap the other calls; inactive = mostly above about 0.92.

Experiment: chemical genetic growth profiling, strain panel (AID 1159580);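 note: tested at 20 µM; growth read once vehicle control cultures reached saturation at 30 °C; 1 = growth at the plate median or of vehicle wells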
Details: growth OD

Question: Which results are given for `O=S(=O)(N/N=C\c1ccc(Cl)cc1)c1ccc(-c2ccccn2)s1`?
Answer: normalized growth (S. cerevisiae deletion strains, locus YAL013W, strain DEP1, stronger effect = lower value): 0.973; normalized growth (S. cerevisiae deletion strains, locus YAR019C, strain CDC15, stronger effect = lower value): 0.993; normalized growth (S. cerevisiae deletion strains, locus YBL105C, strain PKC1, stronger effect = lower value): 0.981; normalized growth (S. cerevisiae deletion strains, locus YBR135W, strain CKS1, stronger effect = lower value): 0.98; normalized growth (S. cerevisiae deletion strains, locus YBR136W, strain MEC1, stronger effect = lower value): 0.982; normalized growth (S. cerevisiae deletion strains, locus YBR160W, strain CDC28, stronger effect = lower value): 0.969; normalized growth (S. cerevisiae deletion strains, locus YBR229C, strain ROT2, stronger effect = lower value): 0.994; normalized growth (S. cerevisiae deletion strains, locus YDL017W, strain CDC7, stronger effect = lower value): 0.978; normalized growth (S. cerevisiae deletion strains, locus YDL028C, strain MPS1, stronger effect = lower value): 0.969; normalized growth (S. cerevisiae deletion strains, locus YDL101C, strain DUN1, stronger effect = lower value): 0.979 and 0.977; normalized growth (S. cerevisiae deletion strains, locus YDL108W, strain KIN28, stronger effect = lower value): 0.976; normalized growth (S. cerevisiae deletion strains, locus YDL132W, strain cdc53, stronger effect = lower value): 0.975; normalized growth (S. cerevisiae deletion strains, locus YDL134C, strain PPH21, stronger effect = lower value): 0.931; normalized growth (S. cerevisiae deletion strains, locus YDL214C, strain PRR2, stronger effect = lower value): 0.98; normalized growth (S. cerevisiae deletion strains, locus YDR052C, strain DBF4, stronger effect = lower value): 0.97; normalized growth (S. cerevisiae deletion strains, locus YDR054C, strain cdc34, stronger effect = lower value): 0.979; normalized growth (S. cerevisiae deletion strains, locus YDR150W, strain NUM1, stronger effect = lower value): 0.976; normalized growth (S. cerevisiae deletion strains, locus YDR226W, strain ADK1, stronger effect = lower value): 0.988; normalized growth (S. cerevisiae deletion strains, locus YDR477W, strain SNF1, stronger effect = lower value): 0.958; normalized growth (S. cerevisiae deletion strains, locus YEL061C, strain CIN8, stronger effect = lower value): 0.935; normalized growth (S. cerevisiae deletion strains, locus YER123W, strain YCK3, stronger effect = lower value): 0.96; normalized growth (S. cerevisiae deletion strains, locus YER133W, strain GLC7, stronger effect = lower value): 0.99; normalized growth (S. cerevisiae deletion strains, locus YFL009W, strain cdc4, stronger effect = lower value): 0.974; normalized growth (S. cerevisiae deletion strains, locus YFL029C, strain CAK1, stronger effect = lower value): 0.994; normalized growth (S. cerevisiae deletion strains, locus YFR003C, strain YPI1, stronger effect = lower value): 0.976; normalized growth (S. cerevisiae deletion strains, locus YFR019W, strain FAB1, stronger effect = lower value): 0.976; normalized growth (S. cerevisiae deletion strains, locus YFR028C, strain CDC14, stronger effect = lower value): 0.973; normalized growth (S. cerevisiae deletion strains, locus YGR040W, strain KSS1, stronger effect = lower value): 0.96; normalized growth (S. cerevisiae deletion strains, locus YGR052W, strain FMP48, stronger effect = lower value): 0.947; normalized growth (S. cerevisiae deletion strains, locus YGR078C, strain PAC10, stronger effect = lower value): 0.975; normalized growth (S. cerevisiae deletion strains, locus YGR092W, strain DBF2, stronger effect = lower value): 0.942; normalized growth (S. cerevisiae deletion strains, locus YHR030C, strain SLT2, stronger effect = lower value): 0.797 and 1.04; normalized growth (S. cerevisiae deletion strains, locus YHR079C, strain IRE1, stronger effect = lower value): 1.07; normalized growth (S. cerevisiae deletion strains, locus YHR082C, strain KSP1, stronger effect = lower value): 1.02; normalized growth (S. cerevisiae deletion strains, locus YHR087W, strain rtc3, stronger effect = lower value): 0.998; normalized growth (S. cerevisiae deletion strains, locus YHR205W, strain SCH9, stronger effect = lower value): 0.983; normalized growth (S. cerevisiae deletion strains, locus YIL147C, strain SLN1, stronger effect = lower value): 0.975; normalized growth (S. cerevisiae deletion strains, locus YJL095W, strain BCK1, stronger effect = lower value): 0.961; normalized growth (S. cerevisiae deletion strains, locus YJL128C, strain PBS2, stronger effect = lower value): 0.946; normalized growth (S. cerevisiae deletion strains, locus YJL157C, strain FAR1, stronger effect = lower value): 0.98; normalized growth (S. cerevisiae deletion strains, locus YJL187C, strain SWE1, stronger effect = lower value): 1.02; normalized growth (S. cerevisiae deletion strains, locus YJR016C, strain ILV3, stronger effect = lower value): 0.976; normalized growth (S. cerevisiae deletion strains, locus YJR043C, strain POL32, stronger effect = lower value): 0.947; normalized growth (S. cerevisiae deletion strains, locus YJR066W, strain TOR1 (second series), stronger effect = lower value): 0.996; normalized growth (S. cerevisiae deletion strains, locus YJR066W, strain TOR1, stronger effect = lower value): 1.05; normalized growth (S. cerevisiae deletion strains, locus YJR075W, strain HOC1, stronger effect = lower value): 0.988; normalized growth (S. cerevisiae deletion strains, locus YKL048C, strain ELM1, stronger effect = lower value): 0.959; normalized growth (S. cerevisiae deletion strains, locus YKL067W, strain YNK1, stronger effect = lower value): 0.976; normalized growth (S. cerevisiae deletion strains, locus YKL101W, strain HSL1, stronger effect = lower value): 0.949; normalized growth (S. cerevisiae deletion strains, locus YKL190W, strain CNB1, stronger effect = lower value): 0.924 (active); normalized growth (S. cerevisiae deletion strains, locus YKL193C, strain SDS22, stronger effect = lower value): 0.977; normalized growth (S. cerevisiae deletion strains, locus YKL203C, strain TOR2, stronger effect = lower value): 1.04; normalized growth (S. cerevisiae deletion strains, locus YLR039C, strain RIC1, stronger effect = lower value): 0.465 (active); normalized growth (S. cerevisiae deletion strains, locus YLR058C, strain SHM2 (second series), stronger effect = lower value): 0.996; normalized growth (S. cerevisiae deletion strains, locus YLR085C, strain ARP6, stronger effect = lower value): 0.912; normalized growth (S. cerevisiae deletion strains, locus YLR113W, strain HOG1, stronger effect = lower value): 0.888; normalized growth (S. cerevisiae deletion strains, locus YLR133W, strain CKI1, stronger effect = lower value): 0.967; normalized growth (S. cerevisiae deletion strains, locus YLR262C, strain YPT6, stronger effect = lower value): 0.427 (active); normalized growth (S. cerevisiae deletion strains, locus YLR403W, strain SFP1, stronger effect = lower value): 0.95; normalized growth (S. cerevisiae deletion strains, locus YML070W, strain DAK1, stronger effect = lower value): 0.938; normalized growth (S. cerevisiae deletion strains, locus YML094W, strain GIM5, stronger effect = lower value): 0.95; normalized growth (S. cerevisiae deletion strains, locus YMR001C, strain CDC5, stronger effect = lower value): 0.99; normalized growth (S. cerevisiae deletion strains, locus YMR205C, strain PFK2 (second series), stronger effect = lower value): 0.969; normalized growth (S. cerevisiae deletion strains, locus YMR219W, strain ESC1, stronger effect = lower value): 0.998; normalized growth (S. cerevisiae deletion strains, locus YMR263W, strain SAP30, stronger effect = lower value): 0.976; normalized growth (S. cerevisiae deletion strains, locus YMR277W, strain FCP1, stronger effect = lower value): 0.978; normalized growth (S. cerevisiae deletion strains, locus YMR307W, strain GAS1, stronger effect = lower value): 0.712; normalized growth (S. cerevisiae deletion strains, locus YNL006W, strain LST8, stronger effect = lower value): 0.994; normalized growth (S. cerevisiae deletion strains, locus YNL020C, strain ARK1, stronger effect = lower value): 0.953; normalized growth (S. cerevisiae deletion strains, locus YNL128W, strain TEP1, stronger effect = lower value): 0.975; normalized growth (S. cerevisiae deletion strains, locus YNL153C, strain GIM3, stronger effect = lower value): 0.976; normalized growth (S. cerevisiae deletion strains, locus YNL161W, strain CBK1, stronger effect = lower value): 0.986; normalized growth (S. cerevisiae deletion strains, locus YNL183C, strain NPR1, stronger effect = lower value): 0.967; normalized growth (S. cerevisiae deletion strains, locus YNL207W, strain RIO2, stronger effect = lower value): 0.977; normalized growth (S. cerevisiae deletion strains, locus YNL222W, strain SSU72, stronger effect = lower value): 0.978; normalized growth (S. cerevisiae deletion strains, locus YNL298W, strain CLA4 (second series), stronger effect = lower value): 0.826 (active); normalized growth (S. cerevisiae deletion strains, locus YNL307C, strain MCK1 (second series), stronger effect = lower value): 0.969; normalized growth (S. cerevisiae deletion strains, locus YNL322C, strain KRE1, stronger effect = lower value): 1; normalized growth (S. cerevisiae deletion strains, locus YNR030W, strain Alg12, stronger effect = lower value): 0.856 (active); normalized growth (S. cerevisiae deletion strains, locus YOL006C, strain TOP1, stronger effect = lower value): 0.838; normalized growth (S. cerevisiae deletion strains, locus YOL078W, strain AVO1, stronger effect = lower value): 0.963; normalized growth (S. cerevisiae deletion strains, locus YOL136C, strain PFK27, stronger effect = lower value): 0.94; normalized growth (S. cerevisiae deletion strains, locus YOR061W, strain CKA2, stronger effect = lower value): 0.966; normalized growth (S. cerevisiae deletion strains, locus YOR119C, strain RIO1, stronger effect = lower value): 1.01; normalized growth (S. cerevisiae deletion strains, locus YOR231W, strain MKK1, stronger effect = lower value): 0.945; normalized growth (S. cerevisiae deletion strains, locus YOR329C, strain SCD5, stronger effect = lower value): 0.984; normalized growth (S. cerevisiae deletion strains, locus YPL031C, strain PHO85, stronger effect = lower value): 0.969; normalized growth (S. cerevisiae deletion strains, locus YPL055C, strain LGE1, stronger effect = lower value): 1.1; normalized growth (S. cerevisiae deletion strains, locus YPL153C, strain RAD53, stronger effect = lower value): 0.963; normalized growth (S. cerevisiae deletion strains, locus YPL204W, strain HRR25, stronger effect = lower value): 0.951; normalized growth (S. cerevisiae deletion strains, locus YPL209C, strain IPL1, stronger effect = lower value): 0.974; normalized growth (S. cerevisiae deletion strains, locus YPL241C, strain CIN2, stronger effect = lower value): 0.894; normalized growth (S. cerevisiae deletion strains, locus YPL256C, strain CLN2, stronger effect = lower value): 1.03; normalized growth (S. cerevisiae deletion strains, locus YPR025C, strain CCL1, stronger effect = lower value): 0.982; normalized growth (S. cerevisiae deletion strains, locus YPR106W, strain ISR1, stronger effect = lower value): 0.986; normalized growth (S. cerevisiae deletion strains, locus YPR111W, strain DBF20, stronger effect = lower value): 0.967; normalized growth (S. cerevisiae deletion strains, locus YPR135W, strain CTF4, stronger effect = lower value): 0.711; normalized growth (S. cerevisiae deletion strains, strain NNK1, stronger effect = lower value): 0.996; normalized growth (S. cerevisiae deletion strains, strain TSCII, stronger effect = lower value): 0.984; normalized growth (S. cerevisiae strains, strain wild type, stronger effect = lower value): 0.897 (active)
